# Assay results as given in PubChem BioAssay.
# A number with no mark means an inactive call. No rule for the calls is given here.
# Target: Pantothenate synthetase (Mycobacterium tuberculosis (strain ATCC 25618 / H37Rv)) (UniProt P9WIL5)
# Assay: Recombinant Mtb pantothenate synthetase (PanC) inhibitors, coupled enzyme, confirmatory (AID 375);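 also: 0% = full reaction with vehicle and 100% = no enzyme background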
# Conditions: coupled enzyme assay; at 10 µM, stronger effect = higher value
# Sequence of Pantothenate synthetase (Mycobacterium tuberculosis (strain ATCC 25618 / H37Rv)) (P9WIL5 whole entry, looked up): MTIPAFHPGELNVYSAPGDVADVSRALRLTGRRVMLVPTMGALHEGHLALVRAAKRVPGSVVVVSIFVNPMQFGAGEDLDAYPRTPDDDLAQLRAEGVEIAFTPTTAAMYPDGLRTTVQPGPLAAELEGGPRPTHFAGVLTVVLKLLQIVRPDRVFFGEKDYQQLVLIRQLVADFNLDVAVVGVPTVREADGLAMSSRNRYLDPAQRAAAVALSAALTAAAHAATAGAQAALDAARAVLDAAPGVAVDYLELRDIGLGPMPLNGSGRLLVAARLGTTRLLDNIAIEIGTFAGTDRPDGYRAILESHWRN
row,Structure (SMILES),inhibition [%]
1,COc1cc(CN2CCC(C(=O)NC3CCCC3)CC2)ccc1O,0
2,Cc1cc2c(=O)n(Cc3ccco3)c(SCC(=O)NCc3ccco3)nc2s1,3
3,C=CCOc1ccc(CN(C)CC(=O)N(CC(C)C)c2c(N)n(CC(C)C)c(=O)[nH]c2=O)cc1,0
4,CCN(CC)CCCN(Cc1cc2cc(OC)ccc2[nH]c1=O)C(=O)Nc1ccccc1,9
5,CN(C)CCCN1c2ccccc2Sc2ccccc21,0
